AmpC inh detg = inhibitors of E. coli AmpC beta-lactamase with detergent | actives 0.041% (n = 370,000) | Potency, µM (titrated, usually from 114 µM), for inactives: top-dose activity change, negative = inhibition, hits mostly inhibitors | P00811 | AmpC hydrolysis of nitrocefin, absorbance 480 nm, 0.01% Triton | AID 485294;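 further: potency means the concentration at half of the fitted maximal effect; 0% = no-compound wells and -100% = no-enzyme wells; nearly all actives have a fitted effect of over 25% in size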
Target sequence (P00811 whole entry, looked up): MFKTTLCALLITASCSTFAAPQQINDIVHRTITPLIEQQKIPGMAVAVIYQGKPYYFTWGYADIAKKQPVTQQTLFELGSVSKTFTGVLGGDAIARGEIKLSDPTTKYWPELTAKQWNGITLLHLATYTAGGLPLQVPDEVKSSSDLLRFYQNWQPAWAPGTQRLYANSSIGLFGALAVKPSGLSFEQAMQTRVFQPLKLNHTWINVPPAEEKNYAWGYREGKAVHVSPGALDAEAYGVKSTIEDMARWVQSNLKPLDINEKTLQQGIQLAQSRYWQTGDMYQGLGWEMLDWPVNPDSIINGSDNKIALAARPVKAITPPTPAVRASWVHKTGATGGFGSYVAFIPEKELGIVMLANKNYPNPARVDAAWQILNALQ
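20 mM phosphate pH 7.0 + 0.01% (detergent screen) or 0.0001% Triton X-100; 5.3 nM AmpC reagent; cpd preinc 15 min RT; nitrocefin (800 uM stock) to start; A480 q20 s × 4 min; Activity was normalised to no-enzyme and no-compound control wells.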
HCV inh = inhibitors of hepatitis C virus infection; Huh7.5.1 HCVcc-Cre infection, luciferase reporter, 44 h; Potency, µM (highest dose often 41.8 µM), inactives show top-dose activity change, negative = inhibition, most hits filed as inhibitors; actives 3.4% (n = 340,000); further: potency means the concentration at half of the fitted maximal effect
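1,000 cells/well; 4 h culture; + compound; + HCVcc-Cre (~0.5 moi); 44 h; luciferase substrate, RT 15 min; read 15 sec.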
AmpC inh no detg = inhibitors of E. coli AmpC beta-lactamase without detergent; AmpC nitrocefin hydrolysis, absorbance 480 nm, 0.0001% Triton; Potency, µM (highest dose often 57.1 µM), for the others: top-dose activity change, negative = inhibition, actives largely listed as inhibitors; actives 0.52% (n = 330,000); AID 485341;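 further: potency means the concentration at half of the fitted maximal effect; plate controls were no compound for no effect and no enzyme for full effect; nearly all actives have a fitted effect of over 20% in size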
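AmpC (5.3 nM in the dispensed reagent) in 20 mM phosphate pH 7.0 with 0.01% (detergent screen) or 0.0001% Triton X-100 was preincubated with compounds for 15 min at room temperature. Nitrocefin was then added from an 800 uM solution, and hydrolysis was followed at 480 nm.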
FMDV inh = antivirals against foot and mouth disease virus | FMDV antiviral cell-based qHTS | Potency, µM (top dose mostly 57.9 µM), without a hit: at the top dose activity change, negative = inhibition, usual class: inhibitors | actives 1.2% (n = 410,000) | AID 1159524; calls by dose curve; tested in HEK293T cells; further: read-out not given here; potency means the concentration at half of the fitted maximal effect; nearly all actives have a fitted effect of over 45% in size
HCMV antiviral = blocks human cytomegalovirus replication; activity change, negative = inhibition, % at 57.5 µM; HFF cells, HCMV-luciferase reporter, 72 h; active compounds read low; actives 4.5% (n = 410,000); in the data active means activity change below about -60%; inconclusive means no clear call, values can overlap the other calls; inactive means above about -39%
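Steps: HFFs plated, 16 h 37C; compounds added; HCMV-luciferase added to MOI 1 PFU/cell; 72 h 37C; OneGlo reagent, 5 min room temperature; luminescence read, normalized to controls.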
Active calls of the source: *; ? = inconclusive; . = not tested or not shown; + = active, no number; ! = not confirmed by another sample; [ ] = another dose, or the depositor's remark. Hits are enriched below; roughly 7.3% of the tested compounds scored in any of these assays. Unless noted, the call rests on the fitted dose curve; in most records, active means well fitted curve in the direction sought with a large enough effect; inconclusive means small, poorly fitted or top-dose-only effect, or another doubt; inactive means no such curve, though single readings can be large; an effect the other way counts as inactive or inconclusive. Unless noted, on the % scale 0 is the no-effect control and ±100 the full control effect.

SMILES	AmpC inh detg	HCV inh	AmpC inh no detg	FMDV inh	HCMV antiviral
Cc1c2cnn(CC(=O)NCc3ccc(F)cc3)c(=O)c2c(C)n1Cc1cccc(Cl)c1	-4%	.	.	-23%	-18
O=C(c1ccc2c(c1)N(Cc1ccc(F)cc1)C(=O)c1ccccc1S2=O)N1CCC(Cc2ccccc2)CC1 (centres undefined)	17%	.	.	-13%	-78*
C/C(=N\NC(=O)c1cccnc1)c1cccc([N+](=O)[O-])c1	2%	25%	-16%	-2%	-6
COc1ccc2nc(-c3nc4ccccc4[nH]3)c(C)nc2c1	.	.	.	.	17
COc1cccc(C2CC(c3c(Cl)cccc3Cl)n3nc(N)nc3N2)c1 (centres undefined)	?	0%	5.6µM*	-3%	22
COc1ccc(-c2sc3cc4c(cc3c2C#CCO)OCO4)cc1	0%	11µM*	-1%	-25%	-16
Cc1cc(NC(=O)CN(C)S(=O)(=O)c2ccc3c(c2)CCC(=O)N3)ccc1Br	4%	.	.	14µM*	?
N#Cc1c2ccc([N+](=O)[O-])cc2[n+]([O-])n1-c1ccccc1	4%	1.6µM*	-18%	.	+
Cc1ccsc1CNCc1cc(Cl)ccc1O	-13%	?	-7%	27%	-25
CCC(C)NC(=S)N(Cc1cc2cc(C)ccc2n2nnnc12)CC(C)(C)NC(C)C (centres undefined)	-2%	8%	-10%	22%	81
Cn1c(=O)c2c(nc(Oc3ccc4ccccc4c3)n2C)n(C)c1=O	7%	-15%	7%	-17%	-76*
CN(C)c1ccc(S(=O)(=O)NCC(=O)OCC(=O)Nc2cccc(Cl)c2)cc1[N+](=O)[O-]	-8%	35%	-7%	1%	12
c1ccc(OCc2nc3ccccc3[nH]2)cc1	-15%	?	-20%	45%	50
COc1cnc(-c2ccccn2)nc1Sc1ccc(F)cc1	6%	0.56µM*	69%	-20%	?
O=C(Cc1ccc(NC2=NC3CS(=O)(=O)CC3S2)cc1)NCCc1ccccc1 (centres undefined)	-5%	16%	-11%	-10%	44
CCOC(=O)c1c(C)oc2nc(C)nc(Nc3ccc(C)c(Cl)c3)c12	17%	.	.	-20%	17
N#Cc1cc2c(nc1SCC(O)CS(=O)(=O)Cc1ccc(Cl)cc1)CCCC2 (centres undefined)	-3%	?	-31%	.	-64*
Cc1ccccc1N=Nc1ccc(O)c2ncccc12	-8%	?	-19%	0%	-93*
O=C1CC(c2ccc(F)cc2)CC2=C1C=Nc1ccccc1N2 (centres undefined)	-1%	-20%	-4%	?	-31
Cc1cc(C)cc(N2CC(O)=C(c3nc4ccccc4c(=O)[nH]3)C2=N)c1	2%	22µM*	0%	5%	-10
O=c1oc2ccccc2cc1-c1csc(Cc2nc(-c3ccc(Br)cc3)cs2)n1	-4%	?	-36%	-16%	-99*
CCC(SC1=NCCS1)C(=O)Nc1nnc(-c2ccccc2OC)s1 (centres undefined)	1%	13%	10µM*	-5%	-97*
CCOC(=O)C1(CC2CCCCO2)CCN(C(=O)Nc2ccccc2CC)CC1 (centres undefined)	7%	9%	29%	-18%	-65*
CC1=CC(O)(c2ccccn2)P(=O)(c2ccccc2)C=C1C (centres undefined)	.	.	.	.	-14
Cc1cc(SCC(=O)N/N=C/c2ccc(O)c(O)c2O)c(C)cc1Br	0%	?	18µM*	-30%	-26
SMILES	AmpC inh detg	HCV inh	AmpC inh no detg	FMDV inh	HCMV antiviral
CC(Oc1ccc(C#N)cc1)C(=O)Nc1ccc(-n2cnnn2)cc1 (centres undefined)	?	8%	-19%	-6%	0
CCN(CC)CC(=O)Nc1ccc2c(c1)Nc1ccccc1CC2	-8%	13µM*	51%	4%	78
COc1ccc(C2CC(c3cccs3)=NN2C(=O)CCl)cc1OC (centres undefined)	?	?	28%	?	-97*
CCC(C)c1ccc(OCc2ccc(C(=O)O)o2)cc1 (centres undefined)	-2%	20%	-20%	11µM*	127
CCOc1ccccc1-c1c2cc(O)c(=O)cc-2oc2cc(O)c(O)cc12	?	-16%	-55%	?	.
CCCCCCCCCCCCCCCC[n+]1ccc(/C=N/O)cc1	-3%	?	152%	?	-97*
CCN(c1nc(N)c(C(=O)N=C(N)N)nc1Cl)C(C)C	.	?	.	-29%	-62*
CC(C)(C)C(=O)c1cn(CC(=O)O)c2ccccc12	-2%	10µM*	-2%	7%	-8
CCc1ccc(NC(=O)C(=O)NCCc2sc3nc(-c4ccc(OC)cc4)nn3c2C)cc1	0%	.	.	-9%	-64*
Cc1cc(S(=O)(=O)Nc2cccc(C(=O)O)c2)c(C)c(S(=O)(=O)c2ccccc2)c1	2%	.	.	-4%	6
Cc1ccc(Cl)cc1NC(=O)N(C)CCOC(=O)Nc1cccc(Cl)c1	.	.	.	.	-9
COc1cc(Br)c(CCNC(=O)c2ccco2)cc1OC	-7%	-9%	-4%[2.29 µM]	-14%	-17
Cc1cc(C)cc(NC(=O)Nc2cccnc2)c1	-7%	?	-30%	8%	109
O=C(NCC1(N2CCOCC2)CCCC1)c1cnn(-c2nccc(-c3cccs3)n2)c1C1CC1	.	.	.	-4%	.
CCOc1ccc(C(=O)N(CC(=O)Nc2cccc(C)c2C)CC2CCCO2)cc1OC (centres undefined)	3%	7%	71%	13%	+
COc1cc(=O)n2c(c1C(=O)NC(C)c1ccco1)CCN(C(=O)c1[nH]c(C)cc1C)CC2 (centres undefined)	.	.	.	-7%	.
N#C/C(=C(/O)CCl)c1nc2c(s1)CCc1ccccc1-2	-4%	?	-38%	25µM*	42
CCOC(=O)c1c(C)[nH]c(NC(=O)NNC(=O)c2ccccc2Cl)c1C	6%	11µM*	-23%	-20%	-27
O=C(N/N=C\c1c(O)ccc2ccccc12)c1cncc(Br)c1	3%	?	-55%	-19%	-100*
CCOC(=O)CS(=O)(=O)c1nc(-c2ccc(F)cc2)cc(C(F)(F)F)n1	-13%	10µM*	-18%	?	.
O=C(Nc1ccccc1)N1CCN(c2nc(-c3ccccc3)ns2)CC1	2%	1.8µM*	-28%	?	?
Cc1ccc2c(c1)N(C)/C(=C/c1cccc[n+]1CCO)S2	-14%	?	0%	?	-97*
CCOC(=O)c1cnc2ccc(OCC)cc2c1NCc1cccnc1	-5%	?	21%	15%	?
COCC(C)n1c(C)cc(C(=O)COC(=O)c2cccn2C)c1C (centres undefined)	.	?	6%	?	-76*
CCOc1cc(Cl)c(S(=O)(=O)n2cc(C)nc2CC)cc1Cl	-1%	.	.	?	?

Bioassay records deposited in PubChem BioAssay by National Center for Advancing Translational Sciences (NCATS).
